Rows were chosen to be rich in hits. Some 4.6% of all compounds tested hit in one or more screens of this group.
HCV inh: blocks hepatitis C virus | Potency, µM (doses to about 41.8 µM), most hits filed as inhibitors | AID 651820 | hit rate 3.4% among 340,000 | Huh7.5.1 HCVcc-Cre infection, luciferase reporter, 44 h
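Cells seeded at 1,000/well and cultured 4 h, then compounds added followed by HCVcc-Cre virus (~0.5 moi). After 44 h further culture, luciferase substrate was added, plates held 15 min at room temperature, and luminescence read for 15 sec.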
MARV entry inh: Marburg virus entry inhibition; Marburg virus pseudotyped entry inhibition, cell reporter; Potency, µM (series often up to 37.8 µM), actives largely listed as inhibitors; hit rate 1.8% among 300,000; AID 540276; calls by dose curve; tested in HEK293 cells
Lassa entry inh: inhibitors of Lassa virus binding or cell entry; Potency, µM (series often up to 37.9 µM), hits mostly inhibitors; Lassa virus pseudotype entry inhibition, cell reporter; hit rate 1.2% among 300,000; calls by dose curve; tested in HEK293 cells; also: nearly all actives have a fitted effect of over 50% in size
VACV Venus inh: inhibitors of vaccinia virus (Venus reporter) | Vaccinia virus Venus reporter expression, fluorescence | Potency, µM (doses to about 36.5 µM), actives largely listed as inhibitors | hit rate 0.46% among 330,000 | AID 720580; calls by dose curve; tested in A549 cells; also: nearly all actives have a fitted effect of over 30% in size
VACV mCherry inh: inhibitors of vaccinia virus infection (mCherry reporter signal); Potency, µM (top dose mostly 36.5 µM), usual class: inhibitors; Vaccinia virus mCherry reporter infection, fluorescence; hit rate 0.63% among 310,000; calls by dose curve; tested in A549 cells; also: nearly all actives have a fitted effect of over 35% in size
G2M arrest HeLa: inducers of G2/M cell cycle arrest in HeLa cells. HeLa cell cycle G2/M arrest, Hoechst DNA content imaging. AID 2441. Potency, µM, usual class: inhibitors. hit rate 60% among 25. shares compounds with MARV entry inh
WI-38 cytotox: counter-screen for perinucleolar compartment inhibitors: WI-38 cytotoxicity; 120 tested, under 10 active; WI-38 normal lung fibroblasts, ATPLite luminescence ATP viability, 24 h; Potency, µM (series often up to 46.1 µM), usual class: inhibitors; shares compounds with MARV entry inh
PNC assembly inh: confirmation of perinucleolar compartment assembly inhibitors; shares compounds with MARV entry inh; PC3M PTB-GFP, PNC prevalence imaging, 16 h; Potency, µM (titrated, usually from 46.1 µM), usual class: inhibitors; hit rate 50% among 120
PC3M casp3-7: PC3M caspase 3/7 activation by PNC inhibitor hits; 120 tested, under 10 active; activity change, positive = activation, % at 46.1 µM; AID 2731; shares compounds with MARV entry inh; PC3M-GFP caspase 3/7 activation, luminescence, 24 h
Hits are given with their value; 0 = inactive; ? = inconclusive; - = no result shown; ! = repeats disagree; [ ] = another dose, or the depositor's remark. Unless noted, calls follow the shape of the dose curve; as a rule, active = well fitted curve in the direction sought with a large enough effect; inconclusive = small, poorly fitted or top-dose-only effect, or another doubt; inactive = no such curve, though single readings can be large; an effect the other way counts as inactive or inconclusive.

SMILES	HCV inh	MARV entry inh	Lassa entry inh	VACV Venus inh	VACV mCherry inh	WI-38 cytotox	PNC assembly inh	PC3M casp3-7	others
Cc1cnc(NC(=O)COc2cccc3c2OC(C)(C)C3)s1	?	?	0.71µM	0	7.9µM	0	7.9µM	0
CCOC(=O)CSc1nc2c(sc3ccc([N+](=O)[O-])cc32)c(=O)n1Cc1ccco1	6.3µM	0	0	0	0	0	0	0
COc1ccc(/C(C)=N/Nc2ccc(C(=O)O)cc2)c(OC)c1	0	?	?	0	0	-	-	-
O=C(COC(=O)c1ccc2c(c1)OCCO2)Nc1ccc(F)cc1F	0	0	0	0	0	-	-	-
CCN(CC)C(=O)N1c2ccccc2C=Cc2ccccc21	?	1.1µM	0.63µM	?	-	0	5µM	0
Cc1cccc(NC(=O)Cn2c(=O)n(Cc3ccccc3)c(=O)c3sc4ccccc4c32)c1	-	0	0	?	0	-	-	-
Cc1ncc2c(c1CNC(=O)c1ccc3c(c1)OCO3)CCN(C(=O)c1cc3ccccc3n1C)C2	-	-	-	0	0	-	-	-
COc1ccc(CN2CCC(C(=O)NCCc3ccc(OC)c(OC)c3)CC2)c(OC)c1	0	?	0	0	-	0	?	0
CCCN(CCC)C(=O)c1nn(C)c2c1CSc1ccccc1-2	-	0	0	0	0	-	-	-
COc1ccccc1NC1=C(N2CCCCC2)C(=O)c2ccccc2C1=O	?	?	?	10µM	?	0	11µM	?
Cc1ccc(C(=O)Nc2cccc(-c3nc4cccnc4s3)c2C)cc1	-	-	?	0	0	-	-	-
O[C@H]1C[C@H](c2ccc(Cl)cc2)N(Cc2cccs2)C[C@@H]1n1cc(-c2ccc(F)cc2)nn1	-	-	-	0	0	-	-	-
Oc1ccc(Cc2ccccc2)c2cccnc12	?	?	0	?	?	-	-	-
COc1ccc(C(=O)/C=C/c2ccc(N3CCCCC3)c([N+](=O)[O-])c2)cc1	?	0	0	0	0	-	-	-
COc1cc(/C=N/NC(=O)c2ccc(CSc3nc4ccccc4[nH]3)cc2)cc(OC)c1OC	?	?	?	0	0	0	0	0
Cc1cc(C(=O)COc2ccccc2Cl)c(C)n1-c1ccc2c(c1)OCO2	0	16µM	4.1µM	0	0	0	7.9µM	0
O=C(Nc1cccc(-c2nc3ccccc3s2)c1)c1cc(-n2cnnc2)ccc1Cl	13µM	-	-	-	-	-	-	-
Cc1ccc(NC(=O)c2ccccc2)cc1	0	?	?	0	0	-	-	-
CCOC(=O)NC1(Nc2ccc(C)cc2)Oc2ccccc2O1	?	0	?	0	0	0	0	0
CNC1=C(N(C(C)=O)c2ccc(Br)cc2)C(=O)c2ccccc2C1=O	?	2.3µM	5.6µM	5.6µM	?	?	?	?
O=C(CSc1nnc(Cc2ccccc2)o1)N1CCc2ccccc21	0	0	0	0	-	-	-	-
CNc1ccc2oc(C[C@H]3O[C@@]4(CC[C@H]3C)O[C@H]([C@H](C)C(=O)c3ccc[nH]3)[C@H](C)C[C@H]4C)nc2c1C(=O)O	2.2µM	2.9µM	0.23µM	2.5µM	3.5µM	-	-	-	G2M arrest HeLa=4.5
CCC1(O)CC2CN(CCc3c([nH]c4ccccc34)[C@@](C(=O)OC)(c3cc4c(cc3OC)N(C=O)C3[C@]45CCN4CC=C[C@@](CC)([C@@H](OC(C)=O)[C@]3(O)C(=O)OC)[C@H]45)C2)C1 (some centres not stated)	-	13µM!	-	-	-	-	-	-	G2M arrest HeLa=?
O=C(N/N=C\c1ccc([N+](=O)[O-])s1)c1cncc(Br)c1	10µM	2.6µM	2.9µM	-	-	0	22µM	?
Cc1cc(C)c(S(=O)(=O)/N=C2/C=C(Sc3ncn[nH]3)C(=O)c3ccccc32)cc1C	?	1.6µM	13µM	6.3µM	?	0	6.3µM	0
SMILES	HCV inh	MARV entry inh	Lassa entry inh	VACV Venus inh	VACV mCherry inh	WI-38 cytotox	PNC assembly inh	PC3M casp3-7	others
Cc1cccc(N2CCN(c3cc(C)nc4c(-c5ccc(Cl)cc5)c(C)nn34)CC2C)c1 (configuration not stated)	-	-	0	0	0	-	-	-
Cc1cc[n+](C2=C([O-])c3ccccc3C(=O)/C2=N\S(=O)(=O)c2cccs2)cc1C	11µM	?	?	0	0	0	?	?
CCn1c(-c2ccccc2F)nc2cc(C(=O)N3CCCC(CO)C3)cc(NC(C)=O)c21 (configuration not stated)	-	-	-	0	0	-	-	-
COc1c(Cl)c(=O)oc2ccc(Cl)cc12	-	-	-	0	0	-	-	-
COc1ccccc1CCc1nc2ccccc2n1C1CCN(C(=O)c2cc(C)nn2C)CC1	-	-	-	0	0	-	-	-
COCc1ccc(CN2CCOc3c(cc(-c4ccc(SC)cc4)cc3OC)C2)o1	-	-	-	0	0	-	-	-
CN(C)CCCN1c2ccccc2Sc2ccc(Cl)cc21	?	5.6µM	23µM	?	?	-	-	-	G2M arrest HeLa=?
Cc1cccc(S(=O)(=O)N(C)C[C@@H]2OCc3cnnn3CCCC(=O)N([C@@H](C)CO)C[C@@H]2C)c1	-	-	-	0	0	-	-	-
CC1=Nc2cc(C(=O)NC3CCCC3)ccc2Sc2ccc(Br)cc21	-	?	0	?	?	-	-	-
COc1ccccc1OCC(=O)/C=C1/N(C)c2ccccc2C1(C)C	10µM	0	0	0	0	-	-	-
CCN(CC)S(=O)(=O)c1ccc(C2=NOC3(C2)N(C)c2ccccc2C3(C)C)cc1 (configuration not stated)	0	1.8µM	0.73µM	0	0	0	5µM	0
CCOCC(=O)Nc1cc(C(=O)NCCc2ccccc2)ccc1Cl	0	?	0	0	0	-	-	-
O=C(NCC1CCCO1)Nc1ccccc1 (configuration not stated)	0	0	0	0	0	-	-	-
CC(=O)O[C@H]1C(=O)[C@@]2(C)C([C@H](OC(=O)c3ccccc3)[C@]3(O)C[C@H](OC(=O)[C@H](O)[C@@H](NC(=O)c4ccccc4)c4ccccc4)C(C)=C1C3(C)C)[C@]1(OC(C)=O)CO[C@@H]1C[C@@H]2O (some centres not stated)	-	0.25µM	?	0	0	-	-	-	G2M arrest HeLa=0.013
Cc1cccc(C)c1Nc1c(-c2ccc(N3CCOCC3)cc2)nc2ncccn12	?	0	0	0	0	0	0	0
CN(C)c1ccc(N=Nc2ccccc2C(=O)OCC(=O)NC2CCCC2)cc1	0	?	?	0	0	?	?	0
COCCCCCCCCCCCC(=O)O	-	-	-	0[3.33 µM]	0[3.33 µM]	-	-	-
COc1ccccc1C(=O)Nc1nnc(-c2ccco2)s1	0	?	0	0	0	-	-	-
C#CCn1c(S(=O)(=O)Cc2ccc(C)cc2)nc(-c2ccccc2)c1-c1ccccc1	?	4.6µM	3.3µM	0	0	0	7.9µM	0
